# In the library only some 6.9% were active in any assay of this set; here they are far more common.
# S-ASM inh – blocks human secretory acid sphingomyelinase; P17405; Potency, µM (series often up to 57.5 µM), usual class: inhibitors; hit rate 0.006% among 340,000; AID 504937; placental ASM, HMU-PC fluorogenic substrate, 60 min
# Target sequence (P17405 47-631 limits assumed): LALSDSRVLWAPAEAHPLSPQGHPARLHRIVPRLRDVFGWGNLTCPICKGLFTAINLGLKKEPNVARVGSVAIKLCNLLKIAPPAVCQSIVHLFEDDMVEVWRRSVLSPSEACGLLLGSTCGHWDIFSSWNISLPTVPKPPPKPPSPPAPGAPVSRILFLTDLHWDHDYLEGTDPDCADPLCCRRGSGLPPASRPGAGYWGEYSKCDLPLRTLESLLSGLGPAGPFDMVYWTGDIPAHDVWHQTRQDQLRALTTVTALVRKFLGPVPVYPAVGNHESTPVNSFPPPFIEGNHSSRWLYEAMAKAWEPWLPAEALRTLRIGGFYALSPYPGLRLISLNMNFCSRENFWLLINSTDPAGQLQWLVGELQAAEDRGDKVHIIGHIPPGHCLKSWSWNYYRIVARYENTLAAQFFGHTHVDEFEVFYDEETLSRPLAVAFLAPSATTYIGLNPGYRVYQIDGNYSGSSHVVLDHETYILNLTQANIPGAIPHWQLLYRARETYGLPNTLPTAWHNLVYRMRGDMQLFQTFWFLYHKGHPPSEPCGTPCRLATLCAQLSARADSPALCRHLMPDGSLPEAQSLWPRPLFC
#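 Human placenta-derived ASM preincubated with compound 10 min at room temperature, then reacted with 9 uM (final) fluorogenic HMU-PC substrate for 60 min at 37 C. Stop solution raises pH to 10; fluorescence read at Ex 386/Em 447 nm.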
# KB-3-1 tox – KB-3-1 parental cell cytotoxicity; hit rate 1.4% among 400,000; KB-3-1 viability, CellTiter-Glo ATP luminescence, 72 h; AID 1347075; Potency, µM (top dose mostly 46.1 µM), hits mostly cytotoxic; also: nearly all actives have a fitted effect of over 60% in size
#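 Viability of parental KB-3-1 cells, measured by CellTiter-Glo luminescence, followed a 72 h incubation at 37 °C with pinned compounds in phenol-red-free DMEM containing 10% FBS.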
# SW480 rerep – induces DNA re-replication in SW480 colon adenocarcinoma cells. SW480 DNA re-replication, Hoechst DNA content imaging, 48 h. Potency, µM (top dose mostly 46.1 µM), actives largely listed as activators. hit rate 1.8% among 340,000. AID 624297; also: nearly all actives have a fitted effect of over 55% in size
#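 Treated cells incubate 48 hr (37 C, 5% CO2), are stained 40 min with Hoechst, and nuclear fluorescence is enumerated; a rise in nuclei with high DNA signal marks re-replication.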
# KB-V1 MDR tox – KB-V1 MDR subline cytotoxicity. KB-V1 MDR cells viability, CellTiter-Glo, 72 h. Potency, µM (titrated, usually from 46.1 µM), hits mostly cytotoxic. hit rate 3.4% among 400,000. AID 1347076; also: nearly all actives have a fitted effect of over 60% in size
#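 Compound-treated KB-V1 multidrug-resistant cells, 72 h, 37 degrees C; viability by CellTiter-Glo. Fitted qHTS curves give the values.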
# MCF10A rerep – DNA re-replication induction in MCF 10a cells; MCF 10A DNA re-replication, Hoechst nuclear intensity, 48 h; Potency, µM (series often up to 46.1 µM), hits mostly activators; hit rate 2.9% among 350,000; AID 624296; also: nearly all actives have a fitted effect of over 50% in size
# Giardia killer – Giardia lamblia killing; activity change, % at 7.66 µM, hits read low; Giardia lamblia trophozoite viability; hit rate 0.15% among 340,000; in the data active = activity change below about -80%; inconclusive = between about -30% and that limit;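 also: parasites exposed to compound for two days anaerobically before the ATP read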
#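 Compounds were tested on trophozoites seeded at 100 cells/well and held 48 hrs at 37 deg C anaerobically. An ATP-based luminescent kit measured the remaining live cells.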
# Hits are given with their value; - = inactive; ? = inconclusive; . = no result shown; [ ] = dose if it differs, or a comment. Unless noted, calls follow the shape of the dose curve; as a rule, active = well fitted curve in the direction sought with a large enough effect; inconclusive = small, poorly fitted or top-dose-only effect, or another doubt; inactive = no such curve, though single readings can be large; an effect the other way counts as inactive or inconclusive.
SMILES,S-ASM inh,KB-3-1 tox,SW480 rerep,KB-V1 MDR tox,MCF10A rerep,Giardia killer
O=C(N/N=C/c1ccccc1Br)c1cccc(S(=O)(=O)N2CCOCC2)c1,-,-,-,-,-,-
Cc1ccc(C)c(S(=O)(=O)N2CCN(C(=O)Cc3sc(C)nc3-c3ccc(F)cc3)CC2)c1,-,?,-,23µM,-,-
CCCCNC(=O)NS(=O)(=O)c1ccc(N)cc1,.,.,-,.,-,.
O=C(CCS(=O)(=O)c1cccc2nonc12)N1CCN(c2ccc(F)cc2)CC1,-,-,-,23µM,-,-
CCOC(=O)c1c(-c2ccc(C)cc2)csc1NC(=O)c1cc(=O)c2ccc(C)cc2o1,.,-,.,-,.,.
CC(=O)NS(=O)(=O)c1ccc(NC(=O)c2cc3c(=O)n4ccccc4nc3s2)cc1,-,-,?,-,?,-
CCN=C1S/C(=C/c2ccc(-c3ccc(Cl)cc3C(=O)O)o2)C(=O)N1CC,-,-,12µM,-,6.5µM,-
N#Cc1c(-c2ccccc2)c(-c2ccccc2)n(Cc2ccco2)c1NC(=O)c1cccs1,-,-,-,5.6µM,-,-
Cc1nc(NCc2ccco2)c2c(C)c(C)sc2n1,-,11.6µM,?,?,-,-
Cc1ccc(S(=O)(=O)N2CC3CCCC2C3)cc1 (configuration not stated),-,-,-,-,-,-
S=C1SCN(Cc2cccs2)CN1Cc1cccs1,.,?,.,-,.,.
CCOC(=O)c1sc2nc(C3CC3)cc(-c3ccc(OC)cc3)c2c1N,-,-,6.5µM,-,3.7µM,-
CCOc1ccc(C(=O)Nc2nnc(SCc3cc(=O)c4cc(C)ccc4[nH]3)s2)cc1,.,-,.,?,.,.
Cc1ccc(C)c(S(=O)(=O)N2CCN(C(=O)CCNS(=O)(=O)c3ccc(C)c(C)c3)CC2)c1,-,?,-,2.9µM,-,-
CCCCCCCCN1C(=O)[C@H](CC(=O)NCCCCc2ccccc2)C[C@@]2(C(=O)OC)CC(C)(C)CC=C12,.,-,.,?,.,.
Fc1ccc(-c2csc(=Nc3cccc(C(F)(F)F)c3)n2Cc2ccc3c(c2)OCO3)cc1,.,-,.,-,.,.
Cc1cccn2c(=O)c(/C=C(\C#N)C(=O)NC3CCS(=O)(=O)C3)c(N3CCC(C)CC3)nc12 (configuration not stated),-,-,8.2µM,-,5.8µM,-
CCOC(=O)Nc1sc2nc(C)cc(C)c2c1-n1cccc1,-,?,-,18µM,-,-
COc1ccc2nc(/C(C#N)=C\c3ccc(C(=O)O)cc3)[nH]c2c1,-,-,18.4µM,-,-,-
CCc1ccc(NC(=O)COC(=O)Cn2cnc3ccccc32)cc1,?,-,-,-,-,-
COc1ccccc1N1CCN(C(=O)c2ccc3nc(-c4ccco4)c(-c4ccco4)nc3c2)CC1,-,?,?,23.1µM,23.1µM,-
Cc1nc(SCC(=O)N(C)Cc2ccco2)c2c(C)c(C)sc2n1,-,?,-,?,?,-
CCCCn1c(NC(=S)Nc2ccccc2)nc2ccccc21,-,?,16.4µM,?,?,-
O=c1ccc(-c2ccccc2)nn1Cc1c(F)cccc1Cl,.,-,.,-,.,.
O=C(NC(NC(=S)N1CCOCC1)C(Cl)(Cl)Cl)c1ccc(Cl)cc1 (configuration not stated),-,-,-,13µM,-,-
SMILES,S-ASM inh,KB-3-1 tox,SW480 rerep,KB-V1 MDR tox,MCF10A rerep,Giardia killer
COc1ccc(-c2cc3nc(C)c(CCC(=O)N4CCN(c5ccccc5F)CC4)c(C)n3n2)c(OC)c1,.,-,.,-,.,.
CCN(CC)CCN1CCn2c3c(c4cc(C)ccc42)CCCC31 (configuration not stated),-,-,14.6µM,-,4.11µM,-
COc1cccc(NC(=O)CN(C)C(=O)C(CCSC)NC(=O)c2ccco2)c1 (configuration not stated),-,-,-,18µM,-,-
Nn1c(-c2ccc(O)cc2)nnc1-c1ccc(O)cc1,-,-,-,-,-,-
COC(CNC(=O)Cc1c(C)nc2c(-c3ccccc3)c(C)nn2c1C)OC,-,-,-,?,-,-
Cc1ccc(C(O)(C(=O)NNS(=O)(=O)c2ccc(C)cc2)c2ccc(C)cc2)cc1,-,-,-,?,-,-
O=C(/C=C/c1ccc2c(c1)OCCCO2)c1ccc2ccccc2c1O,-,-,-,?,18µM,-
O=C(O)c1cc(S(=O)(=O)N2CCN(C(c3ccccc3)c3ccccc3)CC2)ccc1Cl,-,-,-,-,-,-
Cc1ccc(OCC(=O)Nc2ccc(C(=O)OCc3cc(=O)n4ccsc4n3)cc2)cc1C,.,-,.,-,.,.
CCC(=O)NC(c1ccc(OC)cc1)c1cc(Cl)c2cccnc2c1O (configuration not stated),-,?,0.52µM,-,-,-
CC(C)c1ccc(-c2cc(C(=O)N3N=C(C(F)F)CC3(O)C(F)F)c3ccccc3n2)cc1 (configuration not stated),-,?,?,?,4.47µM,-
CCOc1ccc(-n2nc3cc(C)c(NC(=O)c4cc(OCC)c(OCC)c(OCC)c4)cc3n2)cc1,.,-,.,-,.,.
COC(=O)C(NC(=O)C(CC(C)C)NC(=O)C1CCC(C)CC1)C(C)C (configuration not stated),-,-,-,?,-,-
COc1ccc(-c2cc(C(=O)OCC(=O)c3c(N)n(C)c(=O)n(C)c3=O)c3ccccc3n2)cc1,-,-,-,-,-,-
CCCOc1ccc(C(=O)Nc2cc(-c3nc4ccccc4[nH]3)ccc2C)cc1,.,-,.,-,.,.
Cc1ccccc1-n1cnc2cc(NCc3cccs3)ccc21,-,?,18µM,-,?,-
Cc1ccc(C)c(N2CCN(C(=O)c3ccc4nc(N5CCOCC5)sc4c3)CC2)c1,-,?,-,?,-,-
COc1ccc(-c2cccc(NS(=O)(=O)c3cccc([N+](=O)[O-])c3)c2)nn1,-,-,?,-,-,?
c1ccc(Nc2nc(N3CCCCC3)nc(N3CCNCC3)n2)cc1,-,-,-,20.6µM,-,-
Cc1ccc(NC(=O)CSC2=C(C#N)C(c3ccco3)C3=C(CCCC3=O)N2)cc1 (configuration not stated),-,-,-[9.22 µM],-,?,-
Cc1cc(C)c(NC(=O)c2cc(C)nc3c2c(C)nn3-c2cccc(F)c2)c(C)c1,.,-,.,?,.,.
O=C(NC(=S)N1CCOCC1)c1ccc([N+](=O)[O-])cc1,-,-,0.65µM,-,-,-
COC(=O)c1ccc(C2CC(=O)Nc3c2c(C)nn3-c2nc(C)cc(C)n2)cc1 (configuration not stated),.,-,.,-,.,.
Cc1cc(C(=O)N2CCCC(C(=O)c3ccc(Cl)cc3C)C2)no1 (configuration not stated),-,-,23.1µM,?,?,-
CC(C)(C)NC(=O)c1ccnc(C(C)(C)C)c1,-,-,-,-,-,-
